Compound activity (PubChem)
TRHR agonist-1: qHTS for Small Molecule Agonists and Allosteric Enhancers of Human TRH Receptor: Primary Screen for Agonists; TRHR cells, calcium flux fluo-8, FDSS agonist mode; actives 0.18% (n = 360,000); activation, % at 2 µM; Thyrotropin-releasing hormone receptor (Homo sapiens), P34981; further: 0% is about no effect
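In this calcium-flux screen, cells bearing human TRHR are dye-loaded with fluo-8, baselined for 10 cycles, then exposed to library compounds; positive kinetic calcium responses during the agonist phase mark hits, with TRH as control.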
D1 agonist: Allosteric Agonists of the Human D1 Dopamine Receptor: qHTS; D(1A) dopamine receptor (Homo sapiens), P21728; HEK293 T-REx D1 cells, calcium flux, agonist mode; actives 1% (n = 360,000); activation, % at 2 µM; further: 0% is about no effect
Target sequence (P21728 whole entry, looked up): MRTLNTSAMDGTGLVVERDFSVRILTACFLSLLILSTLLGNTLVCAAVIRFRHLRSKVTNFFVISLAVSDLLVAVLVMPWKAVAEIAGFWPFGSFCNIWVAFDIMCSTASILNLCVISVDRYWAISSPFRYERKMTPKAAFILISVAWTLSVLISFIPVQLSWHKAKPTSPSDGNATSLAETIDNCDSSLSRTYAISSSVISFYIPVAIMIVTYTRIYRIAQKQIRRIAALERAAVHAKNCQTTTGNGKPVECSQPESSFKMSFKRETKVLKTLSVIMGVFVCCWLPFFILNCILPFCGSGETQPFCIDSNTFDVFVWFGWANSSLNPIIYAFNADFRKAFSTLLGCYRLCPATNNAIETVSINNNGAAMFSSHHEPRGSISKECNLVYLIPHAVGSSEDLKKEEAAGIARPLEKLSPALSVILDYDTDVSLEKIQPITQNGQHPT
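Inducible HEK293 T-REx D1 cells, force-coupled to calcium signalling, were plated at 4000 cells/well with tetracycline and held overnight at 30 C. After no-wash calcium dye loading, compound-evoked calcium rise over 180 s flagged agonists.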
TRHR enhancer-1: qHTS for Small Molecule Agonists and Allosteric Enhancers of Human TRH Receptor: Primary Screen for Enhancers; Thyrotropin-releasing hormone receptor (Homo sapiens), P34981; TRHR cells, fluo-8 calcium fluorescence, EC20 TRH enhancement; enhancement, % at 2 µM; actives 0.66% (n = 360,000); AID 493056, 2011; in the data active means enhancement above about 30%; further: 0% is about no effect
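TRHR-expressing cells loaded with fluo-8 calcium dye were read kinetically (ex 480/em 530) during compound addition, then stimulated with an EC20 of TRH (10 nM final). Enhancement of the Gq-mediated intracellular calcium response was scored.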
D1 potentiator: Potentiators of Human D1 Dopamine Receptor: qHTS | actives 0.036% (n = 360,000) | HEK293 TREx D1 cells, calcium flux, dopamine EC20 potentiation | potentiation, % at 10 µM | D(1A) dopamine receptor (Homo sapiens), P21728 | AID 504651, 2011; in the data active means potentiation above about 30%; further: 0% is about no effect
D1 antag: Antagonist of Human D 1 Dopamine Receptor: qHTS; AID 504652, 2011; HEK293 TREx D1 cells, calcium flux, dopamine EC80; active compounds read low; D(1A) dopamine receptor (Homo sapiens), P21728; actives 3.2% (n = 360,000); activity change, negative = inhibition, % at 10 µM; in the data active means activity change below about -30%; further: on the % scale 0 is the no-effect control and ±100 the full control effect
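Cells carrying a force-coupled, tetracycline-inducible human D1 receptor report calcium flux. Each well gets a 10 s baseline, compound with 180 s monitoring, then an EC80 dopamine stimulus with a second 180 s kinetic read.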
TRHR enhancer-2: qHTS for Small Molecule Agonists and Allosteric Enhancers of Human TRH Receptor: Confirmation Screen for Enhancers; shares compounds with TRHR enhancer-1; TRH receptor cell assay, enhancer confirmation qHTS; activity change, negative = inhibition, % at 46.1 µM; 970 tested, under 10 active; active means well fitted curve in the direction sought with a large enough effect; inconclusive means small, poorly fitted or top-dose-only effect, or another doubt; inactive means no such curve, though single readings can be large; an effect the other way counts as inactive or inconclusive;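 further: compound effect scored on response to added TRH at EC20 of 10 nM; 0% is about no effect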
TRHR agonist-2: qHTS for Small Molecule Agonists and Allosteric Enhancers of Human TRH Receptor: Confirmation Screen for Agonists; shares compounds with TRHR enhancer-1; TRHR-expressing cells, agonist activation read-out; Potency, µM (highest dose often 46.1 µM), for inactives: at the top dose activation, hits mostly activators; actives 8% (n = 970); active means well fitted curve in the direction sought with a large enough effect; inconclusive means small, poorly fitted or top-dose-only effect, or another doubt; inactive means no such curve, though single readings can be large; an effect the other way counts as inactive or inconclusive; further: potency means the concentration at half of the fitted maximal effect; 0% is about no effect; nearly all actives have a fitted effect of over 75% in size
* hit, by the source's call; ? = inconclusive; / = not tested or not shown. A selection: hits, their analogues and other compounds. The true share with any hit is near 4.6%. Unless noted, no stated cut-off is given here; in the data, active means activation above about 30%; inactive means the rest.

SMILES	TRHR agonist-1	D1 agonist	TRHR enhancer-1	D1 potentiator	D1 antag	TRHR enhancer-2	TRHR agonist-2
Cc1ccc(-c2nc3ccccc3n2C)o1	0.6	3.1	-13.3	-12.1	-14.7	/	/
CC1=C(c2ccc(F)cc2)S(=O)(=O)N=C1N1CCC(C(=O)NCCc2cccc(C)c2)CC1	-0.4	1.3	-5.3	-6.2	5.4	/	/
O=C(NC1CCCCC1)C(c1ccc2ncccc2c1)N(Cc1ccccc1)C(=O)c1cccs1 (configuration not stated)	0.7	0.5	59.1*	4.0	17.4	-6.3	1.0%
COCc1c(C(=O)N/N=C/c2ccc(C)o2)nnn1-c1nonc1N	-0.3	3.9	-1.4	/	-11.0	/	/
O=C1c2ccccc2C(O)N1c1ccccc1 (configuration not stated)	30.7*	1.6	-2.9	-0.6	3.0	3.6	-0.5%
Cc1ccc(-c2c(C)sc3nc[nH]c(=O)c23)cc1C	-0.7	2.3	46.8*	-21.1	-34.8*	0.1	1.4%
COc1ccc(NC(=O)COc2ccc(S(=O)(=O)NC3CCCCC3)cc2)cc1OC	-1.2	0.8	2.8	-4.5	-12.3	/	/
Cc1csc(NC(=O)CSc2nc(=O)[nH]c3c2CCCC3)n1	0.2	6.1	65.6*	-3.1	11.0	-7.1	0.8%
COc1ccc(NC(=O)Cn2c(=O)n(CC3CCCO3)c(=O)c3ccccc32)cc1 (configuration not stated)	-0.5	-1.8	4.4	-1.0	-2.5	/	/
CCOc1ccc(NC(C)C(=O)N/N=C/c2cccs2)cc1 (configuration not stated)	0.2	2.0	50.2*	-2.9	-10.6	-5.0	1.2%
CCOC(=O)Cc1nnc(NC(=O)COc2ccc(C)cc2)s1	0.9	16.7	41.1*	-3.7	-17.9	?	2.4%
CNC(=O)Nc1ccc2snnc2c1	-0.7	7.7	15.7	/	-0.3	/	/
COc1ccc(C(=O)C2CCN(C(=O)c3ccco3)CC2)cc1	-0.5	4.1	48.6*	-4.9	-39.8*	?	6.7%
CCOC(=O)N1CCC(NS(=O)(=O)c2ccccc2)CC1	-0.7	6.9	-0.7	-3.2	6.7	/	/
CN(Cc1ccon1)C(=O)CC1C(=O)NCCN1Cc1ccccc1C(F)(F)F (configuration not stated)	-0.1	0.2	2.3	1.1	-12.5	/	/
O=C(C1=NN(c2ccccc2)C2C(=O)N(c3ccccc3)C(=O)C12)c1ccccc1 (configuration not stated)	33.0*	324.3*	-5.0	24.6	-31.5*	?	18.4µM*
CC(C)Nc1ncnc2c1cnn2-c1ccc(Cl)cc1	1.9	0.4	55.4*	-8.0	-20.5	-6.3	1.1%
Cc1ccc(OCc2cc(C(=O)N3CCC(Oc4cccnc4)CC3)no2)cc1C	0.2	13.6	-0.4	-8.0	-7.6	/	/
CCOc1ccccc1NC(=O)C1CC(=O)n2ncnc2N1 (configuration not stated)	0.1	2.7	47.8*	-0.3	5.5	-0.2	-0.3%
CC1(c2ccc(Cl)cc2)NC(=O)N(CC(=O)NCCC2=CCCCC2)C1=O (configuration not stated)	0.2	4.2	80.7*	1.0	12.4	0.3	0.9%
Cc1ccc(NC(=O)Cn2cnc3sc(C)c(S(=O)(=O)N4CCN(c5ncccn5)CC4)c3c2=O)cc1F	-1.1	0.6	-1.4	-0.1	15.2	/	/
C=CCNC(=O)c1c(N)n(-c2cccc(S(N)(=O)=O)c2)c2nc3ccccc3nc12	0.5	9.3	43.0*	1.6	-13.9	-2.9	?
CCOC(=O)/C(C#N)=C/c1c(N2CCN(C)CC2)nc2c(C)cccn2c1=O	0.4	1.2	-3.2	-5.7	-6.3	/	/
NC(=O)CSc1nnc(-c2ccc(S(=O)(=O)N3CCCCC3)cc2)n1-c1ccccc1	0.0	3.3	50.0*	7.0	-3.8	?	-0.7%
CCN(CC)CCN(C(=O)c1ccc2c(c1)CCCC2)c1nc2c(C)cccc2s1	38.0*	4.3	1.4	-1.2	21.6	-8.5	0.4%
SMILES	TRHR agonist-1	D1 agonist	TRHR enhancer-1	D1 potentiator	D1 antag	TRHR enhancer-2	TRHR agonist-2
COc1ccc(-c2nc3c(C#N)c[nH]n3c2NC2CCCC2)cc1	-0.6	-2.0	-4.5	-1.1	-1.6	/	/
CCCCN1C(=O)/C(=C/C=C2/CC(C)(C)CN2C)SC1=S	39.2*	128.3*	-0.6	-4.4	11.9	3.1	9.2µM*
Cc1ccc(CNC(=O)C2CCCN(c3nnc(-n4c(C)ccc4C)s3)C2)cc1 (configuration not stated)	-1.7	-3.4	1.4	-2.9	8.6	/	/
O=C(Nc1ccccc1)C1CC(=O)n2ncnc2N1 (configuration not stated)	0.8	2.7	-5.3	6.3	-3.8	/	/
CCC(=O)/C=C1/Sc2ccccc2N1CC	-0.3	0.8	5.4	-6.5	-3.0	/	/
COC(=O)N/N=C/C1=CCC2CC1C2(C)C (configuration not stated)	1.3	1.4	3.9	-3.6	1.9	/	/
CCn1c(C)c(C)c2cc(C(=O)NC3CCCCCC3)ccc21	-0.2	0.6	44.6*	0.5	-2.0	?	2.0%
O=C(COc1ccc(Cl)cc1)NCc1nnc(SCC(=O)Nc2ccccc2F)o1	-0.3	-0.3	43.7*	-4.2	-9.6	2.2	-0.2%
COc1ccc(NC(=O)c2cc(-c3ccccc3)on2)cc1OC	0.0	4.9	1.1	2.5	1.9	/	/
CC(=O)Nc1ccc(SCc2c(C)noc2C)cc1	0.4	3.0	3.3	-5.3	-14.6	/	/
COC(=O)CNC(=O)C1CCN(c2nc(C)cc(C)n2)CC1	0.3	7.0	-4.6	-1.5	5.2	/	/
O=C1/C(=C/c2ccccc2)Nc2ccccc21	49.9*	50.0*	10.4	-3.5	-10.7	13.6	16.4µM*
Cc1nn(C)cc1S(=O)(=O)Nc1ncccn1	2.1	-0.5	41.3*	-4.2	0.5	0.5	6.1%
O=C(O)C=C1CCN(c2ncc(C(F)(F)F)cc2Cl)CC1	-0.1	3.1	43.1*	-2.0	2.4	-0.9	-0.6%
